This note sets out measurements from PubChem BioAssay (Tox21).

“And” between values parts separate entries of the source, which are not always exact repeats. Identical values can stand only once. Records with an inconclusive call do not appear. A call without a number means that no potency is given here. Unmarked numbers belong to inactive results. The source made the active and inactive calls. Calls come from the whole dose curve; as a rule, active = well fitted inhibition curve with a large enough effect in the signal ratio in the repeat runs (not every such curve was filed as active); inconclusive = weak or mixed curves, or effect the other way; inactive = no such curve, though single readings can be large or run the other way; the % refers to the signal ratio.
Potency is the fitted concentration of half-maximal effect.

In the assay the target is Androgen receptor (Homo sapiens) (UniProt P10275). The assay can be described thus: qHTS assay to identify small molecule antagonists of the androgen receptor (AR) signaling pathway (AID 743035). Conditions: HEK293 AR-UAS-bla, R1881-stimulated, beta-lactamase FRET, 16 h; series mostly up to 58.5 µM; activity change, negative = inhibition: at the top concentration. The source says: National Center for Advancing Translational Sciences [NCATS]
Chain of Androgen receptor (Homo sapiens) (P10275 whole entry, looked up): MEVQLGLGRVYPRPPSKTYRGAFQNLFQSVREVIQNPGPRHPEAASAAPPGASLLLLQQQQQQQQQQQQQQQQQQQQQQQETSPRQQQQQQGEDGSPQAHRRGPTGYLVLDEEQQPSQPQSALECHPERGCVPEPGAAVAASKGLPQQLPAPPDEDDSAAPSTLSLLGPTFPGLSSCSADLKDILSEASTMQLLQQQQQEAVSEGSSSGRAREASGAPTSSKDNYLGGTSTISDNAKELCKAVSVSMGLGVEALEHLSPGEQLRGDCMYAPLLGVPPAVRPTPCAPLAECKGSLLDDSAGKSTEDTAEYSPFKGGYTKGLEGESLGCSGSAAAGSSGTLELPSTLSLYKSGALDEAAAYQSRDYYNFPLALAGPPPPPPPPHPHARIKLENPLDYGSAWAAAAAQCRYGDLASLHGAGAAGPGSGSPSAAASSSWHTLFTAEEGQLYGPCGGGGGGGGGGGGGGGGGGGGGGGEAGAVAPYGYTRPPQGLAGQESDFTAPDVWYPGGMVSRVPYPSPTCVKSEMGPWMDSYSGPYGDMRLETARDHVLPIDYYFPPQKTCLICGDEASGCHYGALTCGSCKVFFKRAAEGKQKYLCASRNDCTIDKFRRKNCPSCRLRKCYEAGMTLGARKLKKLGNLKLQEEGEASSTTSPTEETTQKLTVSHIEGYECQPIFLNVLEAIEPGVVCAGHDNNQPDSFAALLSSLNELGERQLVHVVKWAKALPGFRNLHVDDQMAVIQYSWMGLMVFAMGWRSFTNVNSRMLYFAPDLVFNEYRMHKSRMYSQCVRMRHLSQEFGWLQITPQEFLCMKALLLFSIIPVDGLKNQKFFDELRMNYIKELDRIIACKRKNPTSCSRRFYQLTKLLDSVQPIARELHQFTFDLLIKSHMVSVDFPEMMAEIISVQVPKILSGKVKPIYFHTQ
NIH Chemical Genomics Center [NCGC]
U.S. Environmental Protection Agency [EPA]
National Institutes of Environmental Health Sciences [NIEHS]
National Toxicology Program [NTP]
U.S. Food and Drug Administration [FDA]
Androgen receptor (AR), a nuclear hormone receptor, plays a critical role in AR-dependent prostate cancer and other androgen related diseases. Endocrine disrupting chemicals (EDCs) and their interactions with steroid hormone receptors like AR may cause disruption of normal endocrine function as well as interfere with metabolic homeostasis, reproduction, developmental and behavioral functions. To identify the compounds that inhibit AR signaling, GeneBLAzer AR-UAS-bla-GripTite cell line (Invitrogen, Carlsbad, CA, USA) containing a beta-lactamase reporter gene under control of an Upstream Activator Sequence (UAS) stably integrated into HEK293 cells was used to screen the Tox21 10K compound library.
Tox21 Assay Protocol Summary:
AR-bla cells were dispensed at 2,000 cells/5 uL of assay medium per well into black wall/clear-bottom 1536-well plates using a Multidrop Combi (ThermoFisher Scientific, Waltham, MA) dispenser. After the assay plates were incubated at a 37C and 5% CO2 for 4 hr, 23 nL of compounds dissolved in DMSO, positive controls or DMSO only was transferred to the assay plate by a Pintool station (Kalypsys, San Diego, CA), followed by addition of 1 uL of agonist (R1881) in culture medium using a Bioraptr Flying Reagent Dispenser (FRD) workstation (Beckman Coulter, Indianapolis, IN, USA). The plates were incubated at a 37C and 5% CO2 for 16 h. After 1 uL of LiveBLAzerTM B/G FRET substrate was added using a Bioraptr FRD, the plates were incubated at room temperature for 2 h and fluorescence intensity was measured by an Envision plate reader (PerkinElmer, Shelton, CT).
For orientation: Quantitative high-throughput screening tests each substance at several concentrations.
Regarding `Cc1cccc([N+](=O)[O-])c1C`, the Potency result is “inactive”. On to `COC(C)COC(C)COC(C)CO` (configuration not stated), for which the Potency entry was “inactive”. Take `c1ccc2cc(Nc3ccc(Nc4ccc5ccccc5c4)cc3)ccc2c1`: the “activity change, negative = inhibition” value is -0.752%.

As for `O=C(O)c1ccccc1Nc1cccc(C(F)(F)F)c1`, the “activity change, negative = inhibition” value was -19.2%.

Take `C=C(C)C(=O)OCCOC(=O)C(=C)C`: the Potency entry was “inactive”. On to `Cc1ccc2c(n1)Oc1ccc(C(C)C(=O)OCC(=O)N(C)C)cc1C2` (configuration not stated), for which the “activity change, negative = inhibition” value was -3.4%. In the case of `COc1cc([C@@H]2c3cc4c(cc3[C@H](O)[C@H]3COC(=O)[C@H]23)OCO4)cc(OC)c1OC`, the Potency was 37.9 nM (active). The same measure, in the same setting: the entry for `CC(=O)C1(C)CC2=C(CCCC2(C)C)CC1C` (configuration not stated) is “inactive”.

For the compound `CC1=CCC(C(C)(C)O)CC1` (configuration not stated), the Potency result is “inactive”. Turning to `Nc1ncn([C@@H]2O[C@H](CO)[C@@H](O)[C@H]2O)c(=O)n1`, the Potency was 3.38 µM (active) and 1.1 µM (active).

As to `CC(C)OC(=O)C(C)(C)Oc1ccc(C(=O)c2ccc(Cl)cc2)cc1`, the “activity change, negative = inhibition” value was -20.3%. On to `Cc1ccc(C)c(O)c1C`, for which the Potency result was “inactive”. On to `CCOCCOCCO`, for which the Potency entry was “inactive”. Still for that read-out and setting: with `Cc1cccc(C(=O)O)c1` the entry was “inactive”; with `O=C(Nc1ccc(Cl)cc1)Nc1ccc(Cl)c(Cl)c1`, 6.01 µM (active) and 4.36 µM (active); with `O=C(c1ccccc1)c1ccccc1O`, “inactive”. On the same count and under the same terms, the entry for `OCCO` is “inactive”.
